Results from PubChem BioAssay (NCATS).
Inconclusive results are not listed. Activity calls are given as the source filed them. Calls follow the shape of the dose curve; as a rule, active = well fitted inhibition curve with a large enough effect; inconclusive = small, poorly fitted or top-dose-only effect; inactive = flat fitted curve, though single readings scatter.

Columns and labels:
Assay in all cases: qHTS profiling for inhibitors of Plasmodium falciparum proliferation (AID 504749); also: nearly all actives have a fitted effect of over 60% in size
Settings in all cases: P. falciparum in erythrocytes, SYBR Green DNA, 72 h; series mostly up to 28.7 µM
CP315 = system: CP315
Summary of the method: (§1)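 Infected RBCs, 0.3% parasitemia/2.5% Hct final; cpd 72 h, 37 C, 5% CO2; lysis buffer with saponin/triton/SYBR Green I, o/n RT dark; FI 485/535; norm. to artemisinin (0.29 uM) and DMSO.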

CP325 = system: CP325
Summary of the method: as §1

CP329 = system: CP329
Summary of the method: as §1

CP335 = system: CP335
Summary of the method: as §1

DFO2036 = system: DFO2036
Summary of the method: as §1

DIV14 = system: DIV14
Summary of the method: as §1

DIV17 = system: DIV17
Summary of the method: as §1

DIV30 = system: DIV30
Summary of the method: as §1

Dd2 = system: Dd2
Summary of the method: as §1

ECU = system: ECU
Summary of the method: as §1

FAB9 = system: FAB9
Summary of the method: as §1

GB4 = system: GB4
Summary of the method: as §1

HB3 = system: HB3
Summary of the method: as §1

ICS = system: ICS
Summary of the method: as §1

JCK = system: JCK
Summary of the method: as §1

N140 = system: N140
Summary of the method: as §1

P93_24 = system: P93_24
Summary of the method: as §1

P94_40 = system: P94_40
Summary of the method: as §1

PAD = system: PAD
Summary of the method: as §1

PC15 = system: PC15
Summary of the method: as §1

Measured: Potency

CCOC(=O)[C@H](CCc1ccccc1)N[C@@H](C)C(=O)N1CCC[C@H]1C(=O)O
inactive: CP315 | CP325 | CP329 | CP335 | DFO2036 | DIV14 | DIV17 | DIV30 | Dd2 | ECU | FAB9 | GB4 | HB3 | ICS | JCK | N140 | P93_24 | P94_40 | PAD | PC15

Cc1ccccc1N=Nc1ccc(N=Nc2c(O)ccc3ccccc23)c(C)c1
inactive: CP315 | CP325 | CP329 | CP335 | DFO2036 | DIV14 | DIV17 | DIV30 | Dd2 | ECU | FAB9 | GB4 | HB3 | ICS | JCK | N140 | P93_24 | P94_40 | PAD | PC15

COc1ccc(NS(=O)(=O)c2ccc(N)cc2)nn1
inactive: CP315 | CP325 | CP329 | CP335 | DFO2036 | DIV14 | DIV17 | DIV30 | Dd2 | ECU | FAB9 | GB4 | HB3 | ICS | JCK | N140 | P93_24 | P94_40 | PAD | PC15

Nc1ccncc1N
inactive: CP315 | CP325 | CP329 | CP335 | DFO2036 | DIV14 | DIV17 | DIV30 | Dd2 | ECU | FAB9 | GB4 | HB3 | ICS | JCK | N140 | P93_24 | P94_40 | PAD | PC15

C=CCSCC1Nc2cc(Cl)c(S(N)(=O)=O)cc2S(=O)(=O)N1 (configuration not stated)
inactive: CP315 | CP325 | CP329 | CP335 | DFO2036 | DIV14 | DIV17 | DIV30 | Dd2 | ECU | FAB9 | GB4 | HB3 | ICS | JCK | N140 | P93_24 | P94_40 | PAD | PC15

O=C(O)c1ccc(OCCCOc2ccc(C(=O)O)cc2)cc1
inactive: CP315 | CP325 | CP329 | CP335 | DFO2036 | DIV14 | DIV17 | DIV30 | Dd2 | ECU | FAB9 | GB4 | HB3 | ICS | JCK | N140 | P93_24 | P94_40 | PAD | PC15

Cc1cc(=O)[nH]c(=S)[nH]1
inactive: CP315 | CP325 | CP329 | CP335 | DFO2036 | DIV14 | DIV17 | DIV30 | Dd2 | ECU | FAB9 | GB4 | HB3 | ICS | JCK | N140 | P93_24 | P94_40 | PAD | PC15

CN1CCN(C(=O)C2CCCCC2)CC1
inactive: CP315 | CP325 | CP329 | CP335 | DFO2036 | DIV14 | DIV17 | DIV30 | Dd2 | ECU | FAB9 | GB4 | HB3 | ICS | JCK | N140 | P93_24 | P94_40 | PAD | PC15

O=C(OOC(=O)c1ccccc1)c1ccccc1
inactive: CP315 | CP325 | CP329 | CP335 | DFO2036 | DIV14 | DIV17 | DIV30 | Dd2 | ECU | FAB9 | GB4 | HB3 | ICS | JCK | N140 | P93_24 | P94_40 | PAD | PC15

O=C(O)CCCc1ccccc1
inactive: CP315 | CP325 | CP329 | CP335 | DFO2036 | DIV14 | DIV17 | DIV30 | Dd2 | ECU | FAB9 | GB4 | HB3 | ICS | JCK | N140 | P93_24 | P94_40 | PAD | PC15

c1ccc2[nH]ccc2c1
inactive: CP315 | CP325 | CP329 | CP335 | DFO2036 | DIV14 | DIV17 | DIV30 | Dd2 | ECU | FAB9 | GB4 | HB3 | ICS | JCK | N140 | P93_24 | P94_40 | PAD | PC15

NS(=O)(=O)c1ccc(C(=O)O)cc1
inactive: CP315 | CP325 | CP329 | CP335 | DFO2036 | DIV14 | DIV17 | DIV30 | Dd2 | ECU | FAB9 | GB4 | HB3 | ICS | JCK | N140 | P93_24 | P94_40 | PAD | PC15

O=C(CN1CCNCC1)NC1CCCCC1
inactive: CP315 | CP325 | CP329 | CP335 | DFO2036 | DIV14 | DIV17 | DIV30 | Dd2 | ECU | FAB9 | GB4 | HB3 | ICS | JCK | N140 | P93_24 | P94_40 | PAD | PC15

CCCCCCCCCCCCCCCCC(C(=O)O)C(O)(CC(=O)O)C(=O)O (configuration not stated)
inactive: CP315 | CP325 | CP329 | CP335 | DFO2036 | DIV14 | DIV17 | DIV30 | Dd2 | ECU | FAB9 | GB4 | HB3 | ICS | JCK | N140 | P93_24 | P94_40 | PAD | PC15

CCCCCCCCCCCCCCCCN
inactive: CP315 | CP325 | CP329 | CP335 | DFO2036 | DIV14 | DIV17 | DIV30 | Dd2 | ECU | FAB9 | GB4 | HB3 | ICS | JCK | N140 | P93_24 | P94_40 | PAD | PC15

O=C(Cn1ccnc1[N+](=O)[O-])NCc1ccccc1
inactive: CP315 | CP325 | CP329 | CP335 | DFO2036 | DIV14 | DIV17 | DIV30 | Dd2 | ECU | FAB9 | GB4 | HB3 | ICS | JCK | N140 | P93_24 | P94_40 | PAD | PC15

COc1ccccc1OC(=O)Oc1ccccc1OC
inactive: CP315 | CP325 | CP329 | CP335 | DFO2036 | DIV14 | DIV17 | DIV30 | Dd2 | ECU | FAB9 | GB4 | HB3 | ICS | JCK | N140 | P93_24 | P94_40 | PAD | PC15

CC(=O)Oc1cccc(O)c1
inactive: CP315 | CP325 | CP329 | CP335 | DFO2036 | DIV14 | DIV17 | DIV30 | Dd2 | ECU | FAB9 | GB4 | HB3 | ICS | JCK | N140 | P94_40 | PAD | PC15

CC(CSC(=O)c1ccccc1)C(=O)N1C[C@@H](Sc2ccccc2)C[C@H]1C(=O)O (some centres not stated)
inactive: CP315 | CP325 | CP329 | CP335 | DFO2036 | DIV14 | DIV17 | DIV30 | Dd2 | ECU | FAB9 | GB4 | HB3 | ICS | JCK | N140 | P93_24 | P94_40 | PAD | PC15

Cn1c(=O)c2c(ncn2CCO)n(C)c1=O
inactive: CP315 | CP325 | CP329 | CP335 | DFO2036 | DIV14 | DIV17 | DIV30 | Dd2 | ECU | FAB9 | GB4 | HB3 | ICS | JCK | N140 | P93_24 | P94_40 | PAD | PC15

CCCCC1(COC(=O)CCC(=O)O)C(=O)N(c2ccccc2)N(c2ccccc2)C1=O
inactive: CP315 | CP325 | CP329 | CP335 | DFO2036 | DIV14 | DIV17 | DIV30 | Dd2 | ECU | FAB9 | GB4 | HB3 | ICS | JCK | N140 | P93_24 | P94_40 | PAD | PC15

CC(C)c1cc2c(cc1S(=O)(=O)O)[C@@]1(C)CCC[C@@](C)(C(=O)O)[C@@H]1CC2
inactive: CP315 | CP325 | CP329 | CP335 | DFO2036 | DIV14 | DIV17 | DIV30 | Dd2 | ECU | FAB9 | GB4 | HB3 | ICS | JCK | N140 | P93_24 | P94_40 | PAD | PC15

Nc1ccc(S(=O)(=O)c2ccc(N)cc2)cc1
inactive: CP315 | CP325 | CP329 | CP335 | DFO2036 | DIV14 | DIV17 | DIV30 | Dd2 | ECU | FAB9 | GB4 | HB3 | ICS | JCK | N140 | P93_24 | P94_40 | PAD | PC15

NC(=O)CC[C@@H](N)C(=O)O
inactive: CP315 | CP325 | CP329 | CP335 | DFO2036 | DIV14 | DIV17 | DIV30 | Dd2 | ECU | FAB9 | GB4 | HB3 | ICS | JCK | N140 | P94_40 | PAD | PC15

CC(C)CCCC(C)CCCC(C)CCCCC(C)CCCC(C)CCCC(C)C (configuration not stated)
inactive: CP315 | CP325 | CP329 | CP335 | DFO2036 | DIV14 | DIV17 | DIV30 | Dd2 | ECU | FAB9 | GB4 | HB3 | ICS | JCK | N140 | P93_24 | PAD | PC15

Cc1ccc(C(C)C)c(O)c1
inactive: CP315 | CP325 | CP329 | CP335 | DFO2036 | DIV14 | DIV17 | DIV30 | Dd2 | ECU | FAB9 | GB4 | HB3 | ICS | JCK | N140 | P93_24 | P94_40 | PAD | PC15

NC(N)=NS(=O)(=O)c1ccc(N)cc1
inactive: CP315 | CP325 | CP329 | CP335 | DFO2036 | DIV14 | DIV17 | DIV30 | Dd2 | ECU | FAB9 | GB4 | HB3 | ICS | JCK | N140 | P93_24 | P94_40 | PAD | PC15

CCOC(N)=O
inactive: CP315 | CP325 | CP329 | CP335 | DFO2036 | DIV14 | DIV17 | DIV30 | Dd2 | ECU | FAB9 | GB4 | HB3 | ICS | JCK | N140 | P93_24 | P94_40 | PAD | PC15

C[C@@H]1O[C@@H](OC[C@H]2O[C@@H](Oc3c(-c4ccc(O)c(O)c4)oc4cc(O)cc(O)c4c3=O)[C@H](O)[C@@H](O)[C@@H]2O)[C@H](O)[C@H](O)[C@H]1O
inactive: CP315 | CP325 | CP329 | CP335 | DFO2036 | DIV14 | DIV17 | DIV30 | Dd2 | ECU | FAB9 | GB4 | HB3 | ICS | JCK | N140 | P93_24 | P94_40 | PAD | PC15
